The results in this text go back to PubChem BioAssay AID1159580 (chemical genetic matrix, 2015).

Structures are written as SMILES. Screen size: about 5,500 compounds; about 2,000 (36%) were called active. Not shown: some 18% with an inconclusive outcome. The list shows a part of the results. Unmarked numbers belong to inactive results. No stated cut-off is given here; in the data, active means normalized growth mostly below about 0.91 (no sharp cut-off); inconclusive means no clear call, values can overlap the other calls; inactive means mostly above about 0.92.

The assay in a line: chemical genetic growth profiling, strain panel (AID 1159580).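 Further: tested at 20 µM; growth read once vehicle control cultures reached saturation at 30 °C; 1 = growth at the plate median or of vehicle wells; lower values mean less growth of the strain.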 The following applies: S. cerevisiae deletion strains, growth OD.

Take `N#CC(=C(\N)Sc1ccccc1N)/C(C#N)=C(/N)Sc1ccccc1N`: the normalized growth (locus YAL013W, strain DEP1, active compounds read low) was 0.988; the normalized growth (locus YAL040C, strain CLN3, active compounds read low) is 0.974; the normalized growth (locus YCL061C, strain MRC1 (second series), active compounds read low) is 1.01; the normalized growth (locus YDR150W, strain NUM1, active compounds read low) was 1.01; the normalized growth (locus YDR363W, strain ESC2, active compounds read low) is 1; the normalized growth (locus YER002W, strain NOP16, active compounds read low) is 1. Further, the normalized growth reads like this: (locus YGR078C, strain PAC10, active compounds read low) 0.99; (locus YJR075W, strain HOC1, active compounds read low) 0.97; (locus YMR263W, strain SAP30, active compounds read low) 1; (locus YMR307W, strain GAS1, active compounds read low) 0.995; (locus YNL153C, strain GIM3, active compounds read low) 0.923; (locus YNL175C, strain NOP13, active compounds read low) 0.981. For the same compound, the normalized growth was 0.971 (locus YNL197C, strain WHI3, active compounds read low); 0.973 (locus YNL224C, strain SQS1, active compounds read low); 0.988 (locus YNL322C, strain KRE1, active compounds read low); 0.763 (active) (locus YOR083W, strain WHI5 (second series), active compounds read low); 1.01 (locus YPL241C, strain CIN2, active compounds read low).
